Rows were chosen to be rich in hits. Some 6.9% of all compounds tested hit in one or more screens of this group.
HP1b binding inh: HTS for Inhibitors of HP1-beta Chromodomain Interactions with Methylated Histone Tails | Chromobox protein homolog 1 (Homo sapiens), P83916 | AlphaScreen HP1-beta / biotin-H3K9me3 peptide binding | Potency, µM (titrated, usually from 114 µM), without a hit: at the top dose activity change, negative = inhibition, most hits filed as inhibitors | 390,000 tested, 0.56% active; further: nearly all actives have a fitted effect of over 70% in size
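HP1-beta protein (50 nM final) preincubated 30 min at room temperature with biotinylated H3(1-18)K9me3 peptide (50 nM) in PBS pH 7.4, 0.01% Tween-20, then compound added for 30 min. AlphaScreen streptavidin donor/nickel chelate acceptor beads (10 ug/mL final), 30 min dark, luminescence read.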
PLK1 PBD inh: qHTS for Inhibitors of PLK1-PDB (polo-like kinase 1 - polo-box domain): Primary Screen; Serine/threonine-protein kinase PLK1 (Homo sapiens), P53350; Plk1 PBD binding of FITC phosphopeptide, fluorescence polarization; Potency, µM, inactives show max response, negative = inhibition, hits mostly inhibitors; 360,000 tested, 2.8% active; further: series mostly up to about 57 µM; on the % scale 0 is the no-effect control and ±100 the full control effect; nearly all actives have a fitted effect of over 65% in size
BAZ2B inh: qHTS Assay for Inhibitors of BAZ2B | 360,000 tested, 4.4% active | Potency, µM (top dose mostly 114 µM), for the others: at the highest dose activity change, negative = inhibition, most hits filed as inhibitors | AID 504333, 2011 | Bromodomain adjacent to zinc finger domain protein 2B (Homo sapiens), Q9UIF8 | AlphaScreen BAZ2B-H3K14Ac peptide displacement; further: on the % scale 0 is the no-effect control and ±100 the full control effect; nearly all actives have a fitted effect of over 60% in size
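Inhibition is scored as reduced AlphaScreen emission. The BAZ2B/b-H3(5-23)K14Ac complex (50 nM each) in PBS pH 7.4, 0.01% Tween-20 meets compound (up to 110 uM) for 30 min at RT before bead addition.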
L3MBTL1 block: qHTS Assay for the Inhibitors of L3MBTL1. AlphaScreen L3MBTL1–H3K9me1 peptide binding. Potency, µM (doses to about 57.1 µM), inactives show top-dose activity, negative = inhibition, actives largely listed as inhibitors. 230,000 tested, 0.66% active; further: on the % scale 0 is the no-effect control and ±100 the full control effect; nearly all actives have a fitted effect of over 60% in size
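AlphaScreen assay: L3MBTL1 (50 nM final) was preincubated 30 min at room temperature with biotinylated H3(1-15)K9me1 peptide (75 nM final), then 30 min with library compounds; streptavidin donor and nickel chelate acceptor beads (10 ug/mL final) added, 30 min dark.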
JMJD2A Tudor inh: qHTS Assay for Inhibitors of JMJD2A-Tudor Domain | Lysine-specific demethylase 4A (Homo sapiens), O75164 | AlphaScreen JMJD2A-Tudor / H3K4me3 peptide binding | Potency, µM (top dose mostly 114 µM), for the others: at the top dose activity change, negative = inhibition, most hits filed as inhibitors | 390,000 tested, 4.4% active | AID 504339, 2011; further: on the % scale 0 is the no-effect control and ±100 the full control effect; nearly all actives have a fitted effect of over 50% in size
VDR inhibitor: Inhibitors of the vitamin D receptor (VDR): qHTS | VDR-SRC2-3 peptide fluorescence polarization, 2 h | Potency, µM, for the others: max response, negative = inhibition, usual class: inhibitors | 400,000 tested, 0.93% active | AID 504847, 2011; further: on the % scale 0 is the no-effect control and ±100 the full control effect
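Two reagent solutions held at 4 deg C in the dark were dispensed, compounds pinned at 23 nl, and the mixture incubated 2 h at room temperature. Read-out: fluorescence polarization of VDR–SRC2-3 peptide binding.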
The depositor's hits bear a star; u = inconclusive; x = no result shown; [ ] = dose if it differs, or a comment. The call rests on the fitted dose curve; in most records, active means well fitted curve in the direction sought with a large enough effect; inconclusive means small, poorly fitted or top-dose-only effect, or another doubt; inactive means no such curve, though single readings can be large; an effect the other way counts as inactive or inconclusive. Potency means the concentration at half of the fitted maximal effect.

SMILES	HP1b binding inh	PLK1 PBD inh	BAZ2B inh	L3MBTL1 block	JMJD2A Tudor inh	VDR inhibitor
S=C(NCCN1CCOCC1)N1CCN(c2cccc(Cl)c2)CC1	-29%	u	28µM*	x	8.9µM*	-10%
CC(=O)Nc1cccc(NC(=O)CSc2cn(CC(=O)N3CCCCCC3)c3ccccc23)c1	27%	x	-9%	x	-14%	-7%
COc1ccc(N2CCN(C(c3cccs3)C(C)NS(=O)(=O)c3ccccc3)CC2)cc1 (centres undefined)	-35%	2%	25µM*	u	10µM*	-11%
Cc1ccc(C)c(N2C(=O)N(Cc3cc(=O)n4ccccc4n3)c3ccccc3S2(=O)=O)c1	19%	x	-7%	x	-5%	6%
CC(=O)Nc1sc(N/N=C/c2ccc(N(C)C)cc2)nc1-c1ccc(C)cc1	u	-20%	28µM*	-26%	45µM*	-13%
CC(=O)c1ccc2c(c1)C1C=CCC1C(c1ccncc1)N2 (centres undefined)	-9%	-16%	50µM*	-22%	u	-16%
CO/N=C/C1CCN(c2ncc(C(F)(F)F)cc2Cl)C1=O (centres undefined)	13%	-2%	-27%	5%	-9%	12%
CCCN1CCc2nc(N3CCN(CC)CC3)ncc2C1	13%	x	-17%	x	u	15%
COc1ccc(N2C3=C(CC4=C2CC(C)(C)CC4=O)C(=O)CC(C)(C)C3)cc1	-5%	8.4µM*	0%	2%	u	-89%
O=C(O)CN1C(=O)/C(=C\c2cc([N+](=O)[O-])ccc2OCc2ccccc2Cl)SC1=S	u	27µM*	50µM*	x	50µM*	u
CC(C)CN(CCNC(=O)c1cn(C)c2ccc(S(=O)(=O)N3CCCCCC3)cc2c1=O)CC(C)C	4%	x	x	x	-17%	20%
Cc1nc(-c2cn[nH]c2-c2ccc(O)cc2O)cs1	11%	-8%	5%	-2%	-15%	-7%
CCN(CC)c1ccc(NC(=O)CN2CCN(c3ccc(F)cc3)CC2)cc1	-17%	1%	u	-27%	u	-3%
Cc1cccc2cc(/C=N/Nc3ccc(C(=O)O)cc3)c(Cl)nc12	-2%	u	50µM*	x	u	0%
N#Cc1cccc(NC(=O)N2CC[C@@]3(CCCN(C(=O)c4ccncc4)C3)C2)c1	x	x	x	x	x	9%
COc1cccc(Nc2ncc3ncc(=O)n(CCc4ccccc4)c3n2)c1	x	x	x	x	x	10%
C/C(CCC(C)C)=N\Nc1cc(C)c2ccccc2n1	-4%	4%	x	u	u	u
C/C(=N\NC(=O)CC#N)C1COc2ccccc2O1 (centres undefined)	-1%	21µM*	-2%	7%	u	u
Nc1c(/C=C2/C=CC(=O)C(O)=C2)c(=O)nc2sc(CC(=O)N3CCOCC3)nn12	u	-1%	x	x	20µM*	-15%
CCOc1ccc2c(c1)nc(SCC(=O)c1cccs1)n2C	10%	u	-8%	1%	40µM*	u
CC1=C(C(=O)OCc2ccccc2)C(c2ccc(C(C)(C)C)cc2)NC(=O)N1CCCCCC(=O)O (centres undefined)	-8%	-20%	50µM*	-10%	-28%	-21%
COc1ccc(C)cc1NC(=O)CC1NCCNC1=O (centres undefined)	20%	x	-5%	x	-10%	20%
Cc1cc(C)c(S(=O)(=O)N(C)CC(=O)N2CCCC2)c(C)c1	x	8%	x	x	x	x
O=C(NC(c1ccccc1)c1ccccc1)c1cccc(S(=O)(=O)NCc2ccccc2)c1	12%	-1%	-7%	5%	-3%	11%
CCCCCC(=O)NNC(=S)NC(=O)c1ccccc1[N+](=O)[O-]	21%	-9%	-29%	-1%	-13%	u
